The structures appear in SMILES notation. Several values for one entry are separate records, joined by “and”; a condition that tells them apart may be missing. Identical values can stand only once. In all, about 360,000 compounds went through this assay and about 11,000 (3.1%) were called active. Not shown: some 2% with an inconclusive outcome. No stated cut-off is given here; in the data, active means fluorescence intensity above about 16000; inconclusive means no clear call, values can overlap the other calls; inactive means below that. The full list was thinned out, with actives kept by preference.

The test can be described thus: counter-screen for toxin protease inhibitors: compound fluorescence, primary screen, artefact control for toxin protease inhibitor project, biochemical, multiplex microsphere, HTS (AID 624483). To be noted: compound autofluorescence counterscreen, microsphere flow cytometry; active compounds read high. In general terms: A counterscreen serves to expose hits that act by an unwanted route or on another target.
On to `COc1ccc(S(=O)(=O)N2CCC(C(=O)N3CCOCC3)CC2)cc1OC`, for which the fluorescence intensity is 8730 (inactive). To `CCOC(=O)c1ccc(NC(=O)CSc2nnc(COc3ccccc3OC)n2C)cc1` belongs 23600 (active); to `CCCC(=O)N1CCC1(C)C(=O)NCc1ccc(SC)cc1` (stereo not drawn), 4000 (inactive). For the compound `Cc1ccccc1S(=O)(=O)NC(=O)C1(C)CCN1C(=O)Cc1ccc(Cl)cc1Cl` (stereo not drawn), the fluorescence intensity is 3450 (inactive). To `Cc1ccc(C(=O)Nc2ncccc2C)cc1S(=O)(=O)N1CCOCC1` belongs 5280 (inactive); to `Cc1nnc2sc(-c3ccco3)nn12`, 20800 (active); to `CCOC(=O)C1(C)CCCN(C(=O)c2cccc(Cl)c2)C1` (stereo not drawn), 3450 (inactive). To `Clc1ncn(CCOc2ccccc2)c1Cl` belongs 3990 (inactive); to `COc1ccc(OCCCC(=O)Oc2ccc(OC)cc2)cc1`, 21300 (active).

For `CC(=O)c1ccc(N2C(=NC(=O)C(C)C)SC3CS(=O)(=O)CC32)cc1` (stereo not drawn), the fluorescence intensity is 4490 (inactive). To `Cc1ccc(-c2nc(C)sc2CC(=O)OCC(=O)Nc2c(F)cccc2F)cc1` belongs 2600 (inactive); to `O=C(NCCCNc1ccc([N+](=O)[O-])cc1Cl)c1ccccc1F`, 4790 (inactive); to `COc1ccc(CC(N)c2csc(NC(=O)Nc3ccc(C(C)C)cc3)n2)cc1` (stereo not drawn), 3480 (inactive). Under `CCOC(=O)N1C(=O)C[C@](Sc2ccc(C)cc2)(C(=O)OC)[C@H]1c1ccccc1` stands 5390 (inactive); under `CCC(=NCc1ccco1)c1c(O)n(Cc2ccccc2)c(=O)[nH]c1=O`, 16900 (active); under `CCOC(=O)c1nnn(-c2nonc2-n2cccc2)c1CN1CCOCC1`, 10800 (inactive). In the case of `COc1ccccc1-n1ccnc1SCC(=O)NC(C)(C)C`, the fluorescence intensity is 3990 (inactive). Under `COc1ccc(Cl)cc1NC(=O)CN(C)C(=O)c1ccc2n[nH]nc2c1` stands 7700 (inactive). To `CN(C)c1nccc(NCc2ccccc2)c1C#N` belongs 2510 (inactive). To `C[C@H](NC(=O)CC[C@H]1O[C@@H](n2ccc(=O)[nH]c2=O)[C@H](O)[C@@H]1O)c1cccc2ccccc12` belongs 5050 (inactive); to `CC(c1ccco1)N(C(=O)Nc1ccccc1)C1CCCCC1` (stereo not drawn), 20500 (active).

Consider `Nc1[nH]c(C(=O)c2ccccc2)c(-c2ccc(Br)cc2)c1C(=O)NC1CC1`, for which the fluorescence intensity was 4400 (inactive). As for `CC1(C(=O)NS(=O)(=O)c2cccc(OC(F)F)c2)CCN1C(=O)C1CC1` (stereo not drawn), the fluorescence intensity is 3660 (inactive). To `CC(C)CCn1cnc2c1c(=O)n(CC(=O)NC(N)=O)c(=O)n2Cc1ccccc1` belongs 3800 (inactive); to `CCOc1cc(C)c(Cl)cc1S(=O)(=O)n1nnc2ccccc21`, 10500 (inactive).

Regarding `CCN1C(=O)[C@@H]2[C@@H]3CN(S(=O)(=O)c4ccccc4C)[C@@H](c4ccc(Cl)cc4)[C@@H]3C(=O)C[C@@H]2C1=O`, the fluorescence intensity was 5460 (inactive). Under `Cc1ccnc(NC(=O)c2ccoc2C)c1` stands 2220 (inactive). To `COC(=O)C1C(=O)CC(C)(O)C(C(=O)OC)C1c1ccc2c(c1)OCO2` (stereo not drawn) belongs 8340 (inactive); to `CCOC(=O)[C@]12CCC=C1N(Cc1ccco1)C(=O)[C@H](CC(=O)N1CCSCC1)C2`, 4160 (inactive); to `Cc1ccc(S(=O)(=O)N(Cc2cc3ccccc3[nH]c2=O)CC2CCCO2)cc1` (stereo not drawn), 3240 (inactive). As for `CCOC(=O)C1Nc2ccc(C(F)(F)F)cc2C2C=CCC12` (stereo not drawn), the fluorescence intensity is 2760 (inactive). To `CC1(C(=O)NS(=O)(=O)c2ccccc2)CCN1C(=O)Cc1ccc(-c2ccccc2)cc1` (stereo not drawn) belongs 3470 (inactive); to `COc1ccc(C(=O)Nc2c(N)nc(SCC(=O)N3CCC(C)CC3)[nH]c2=O)cc1OC`, 4500 (inactive). To `CC(=O)Nc1cc(-c2ccc(N3CCN(C)CC3)cc2)cn2c(-c3ccc(F)cc3)cnc12` belongs 3850 (inactive); to `COc1ccc(-c2nc3cnccn3c2NC2CCCCC2)cc1-c1cccc(Cl)c1`, 6580 (inactive) and 3860 (inactive).

Take `COc1ccc2c(Cl)c(-c3nnco3)sc2c1`: the fluorescence intensity is 3460 (inactive). Under `COc1ccccc1CSc1ncc(-c2ccc([N+](=O)[O-])cc2)[nH]1` stands 2560 (inactive); under `CN(C)/C=C/c1c(C#N)c(=O)ncn1Cc1ccccc1`, 22600 (active); under `O=C(c1c(F)cccc1Cl)N1CCN(c2ccccn2)CC1`, 6090 (inactive). Under `CC1(C(=O)Nc2ccccc2Br)CCN1C(=O)CC1CC1` (stereo not drawn) stands 4640 (inactive); under `COc1cccc(NC(=O)CN(C)C(=O)Cc2ccc(Cl)cc2Cl)c1`, 3890 (inactive); under `Cc1ccc(NS(=O)(=O)c2cc3c(cc2Br)NC(=O)CO3)cc1C`, 2960 (inactive). To `CC(=O)NC1=NC(=O)CS1` belongs 22000 (active); to `CC(=O)Nc1ccc(SCC(=O)NC(=O)c2ccc(Cl)cc2)cc1`, 3220 (inactive); to `C=CCc1cccc2cc(C(=O)Nc3ccc(NC(C)=O)cc3)c(=O)oc12`, 4060 (inactive). As to `COc1ccc(-c2nc3cc(C)ccn3c2NC2CCCCC2)cc1SC1CCCCC1`, the fluorescence intensity is 20700 (active) and 26600 (active). `CCOC(=O)N1CCN(C(=O)c2cn(C)c3ccc(S(=O)(=O)N(CC)CC)cc3c2=O)CC1`: the fluorescence intensity is 2950 (inactive). To `Cc1ccc(NC(=O)COc2ccc(/C=N\NC(=O)c3cccnc3)cc2)cc1C` belongs 4500 (inactive); to `CSc1nnc(-c2ccncc2)n1CCCN1CCCC1=O`, 16700 (active).

Take `CCCNC(=O)CN(Cc1ccccc1F)S(=O)(=O)c1ccc(C)cc1`: the fluorescence intensity was 21400 (active).

In the case of `COC(=O)c1nc(NC(=O)c2ccc(Cl)cc2)n[nH]1`, the fluorescence intensity was 12500 (inactive). Under `COc1cc(Cl)cc(C2NC(=O)NC(C)=C2C(=O)NCc2ccccc2)c1O` (stereo not drawn) stands 6250 (inactive). On to `O=C(CC1NCCNC1=O)Nc1cc(Cl)cc(Cl)c1` (stereo not drawn), for which the fluorescence intensity was 7460 (inactive). To `O=[N+]([O-])c1c(NCCO)cc(Sc2nc3ccccc3s2)c2nonc12` belongs 16100 (active); to `COc1ccc(OC)c(NC(=O)C2(C)CCN2C(=O)Cc2ccccc2)c1` (stereo not drawn), 3710 (inactive). On to `Nc1c(-c2ccc(F)cc2)cnc2ncnn12`, for which the fluorescence intensity was 6020 (inactive). Under `CC12c3ccccc3C(c3ccccc31)C1C(=O)N(Cc3cccnc3)C(=O)C12` (stereo not drawn) stands 10400 (inactive); under `CCC(=O)N(CCc1ccccc1)Cc1cc2cc(C)ccc2[nH]c1=O`, 3090 (inactive).

For the origin of these results see PubChem BioAssay AID624483 (NMMLSC, 2012).
